Compound activity (PubChem)
BAZ2B inh: BAZ2B (human) inhibition | AID 504333 | AlphaScreen BAZ2B-H3K14Ac peptide displacement | Q9UIF8 | Potency, µM (doses to about 114 µM), inactives show top-dose activity change, negative = inhibition, usual class: inhibitors | actives 4.4% (n = 360,000); note: % is set by controls: 0 for no effect and ±100 for the full control effect; nearly all actives have a fitted effect of over 60% in size
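Compounds, titrated to a top concentration of 110 uM, were incubated 30 min at room temperature with preformed BAZ2B/acetyl-K14 H3 peptide complex (50 nM each). Proximity signal was measured by AlphaScreen after 20 min with beads.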
JMJD2A Tudor inh: blocks the human JMJD2A Tudor domain; O75164; AlphaScreen JMJD2A-Tudor / H3K4me3 peptide binding; Potency, µM (doses to about 114 µM), inactives show at the top dose activity change, negative = inhibition, hits mostly inhibitors; actives 4.4% (n = 390,000); AID 504339; note: % is set by controls: 0 for no effect and ±100 for the full control effect; nearly all actives have a fitted effect of over 50% in size
G9a block: blocks human histone lysine methyltransferase G9a | G9a H3K9 monomethylation, AlphaScreen, 2 h | Potency, µM (titrated, usually from 102 µM), for the others: at the top dose activity, negative = inhibition, most hits filed as inhibitors | actives 8.8% (n = 350,000); note: % is set by controls: 0 for no effect and ±100 for the full control effect; nearly all actives have a fitted effect of over 75% in size
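G9a (20 nM) preincubated 15 min RT with compounds, then 500 nM biotinylated H3K9 peptide and 20 uM SAM added; 2 h RT reaction. Monomethyl-H3K9 product detected by AlphaScreen with anti-H3K9me1 antibody, streptavidin donor and anti-rabbit IgG acceptor beads.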
Sfp inh: Sfp phosphopantetheinyl transferase inhibition; Potency, µM, without a hit: largest response in the series, negative = inhibition, actives largely listed as inhibitors; AID 1490; actives 3.5% (n = 310,000); Biochemical Sfp PPTase activity, qHTS; Q9F4F7;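 note: the enzyme is Sfp with the accession as filed and its product quenches rhodamine fluorescence; 0% = enzyme reaction without inhibitor and -100% = no enzyme wells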
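Fluorescence-quenching assay: 15 nM Sfp-PPTase preincubated 15 min at room temperature with compound, then 5 uM rhodamine-CoA and 12.5 uM BHQ-2-labelled YbbR peptide added. Fluorescence (ex 525/em 598 nm) read at start and after 30 min; difference gives rate.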
L3MBTL1 block: L3MBTL1 (human) inhibition. AlphaScreen L3MBTL1–H3K9me1 peptide binding. Potency, µM (series often up to 57.1 µM), inactives show at the highest dose activity, negative = inhibition, actives largely listed as inhibitors. actives 0.66% (n = 230,000); note: % is set by controls: 0 for no effect and ±100 for the full control effect; nearly all actives have a fitted effect of over 60% in size
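Displacement of a biotinylated histone H3(1-15) peptide monomethylated at Lys9 (75 nM) from L3MBTL1 (50 nM) was measured by AlphaScreen after a 30 min room-temperature compound incubation; cefsulodin titration served as intraplate control.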
HP1b chromo inh: blocks HP1-beta chromodomain binding to methylated histone tails; AlphaScreen HP1-beta / biotin-H3K9me3 peptide binding; Potency, µM (highest dose often 114 µM), inactives show at the highest dose activity change, negative = inhibition, usual class: inhibitors; P83916; actives 0.56% (n = 390,000); note: nearly all actives have a fitted effect of over 70% in size
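AlphaScreen: HP1-beta (50 nM) preformed 30 min with biotin-H3(1-18)K9me3 peptide (50 nM) in PBS pH 7.4, 0.01% Tween-20. Compound added for 30 min at RT, then streptavidin donor/nickel chelate acceptor beads (10 ug/mL) for 30 min.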
* = called active by the depositor; ! = not confirmed by another sample; [ ] = dose if it differs, or a comment. Only some compounds are listed: those with a hit (about 12% of all), similar ones and a draw of the others. Calls come from the whole dose curve; as a rule, active = well fitted curve in the direction sought with a large enough effect; inconclusive = small, poorly fitted or top-dose-only effect, or another doubt; inactive = no such curve, though single readings can be large; an effect the other way counts as inactive or inconclusive. Potency is the fitted concentration of half-maximal effect.

Results for COc1ccc(NC(=O)c2cccc(F)c2)cc1Cl ?
BAZ2B inh: -6%; JMJD2A Tudor inh: -1%; G9a block: 21%; Sfp inh: 7%; HP1b chromo inh: 21%

Results for CCCn1c2ccccc2c2cnn(CC(=O)Nc3cc(C)c(Cl)cc3OC)c(=O)c21 ?
BAZ2B inh: -7%; JMJD2A Tudor inh: 4%; G9a block: -14%[59 µM]; HP1b chromo inh: 24%

What do the screens show for `Cc1ccc(NC(=O)C(C)Sc2nc3c(c(=O)[nH]2)CCCC3)cc1Cl` (stereo not given)?
BAZ2B inh: -20%; JMJD2A Tudor inh: -35%; G9a block: -31%[59 µM]; HP1b chromo inh: 8%

How did CCOc1ccc(N(C)C(=O)c2oc(=O)c3ccccc3c2-c2ccccc2)cc1 do in these assays?
BAZ2B inh: -25%; JMJD2A Tudor inh: -28%; G9a block: -28%[59 µM]; HP1b chromo inh: 18%

How did Cc1ccccc1NC(=O)c1ccc2c(O)c(S(=O)(=O)c3ccccc3)c(=O)[nH]c2c1 do in these assays?
BAZ2B inh: inconclusive; JMJD2A Tudor inh: 1%; G9a block: 50µM*!; Sfp inh: 17%; HP1b chromo inh: 42%

Results for CCOc1cc(-c2ccc(OC(=O)c3ccccc3)c(OC)c2)cc(=O)c2c(C)oc(C)c12 ?
BAZ2B inh: inconclusive; JMJD2A Tudor inh: inconclusive; G9a block: inconclusive; HP1b chromo inh: 23%

What do the screens show for `O=c1cc(O)n(-c2ccc(F)cc2)c(=S)[nH]1`?
BAZ2B inh: -1%; JMJD2A Tudor inh: -3%; G9a block: 32µM*; Sfp inh: inconclusive; HP1b chromo inh: 33%

How did O=C(Nc1ccccc1N1CCCC1)c1ccccc1Cl do in these assays?
BAZ2B inh: inconclusive; JMJD2A Tudor inh: -21%; G9a block: 40µM*; Sfp inh: 12%; HP1b chromo inh: 24%

What do the screens show for `CCOC(=O)C1(Cc2cccc(OC)c2)CCN(C2CCOCC2)CC1`?
BAZ2B inh: 50µM*; JMJD2A Tudor inh: -16%; G9a block: 50µM*; Sfp inh: 0%; L3MBTL1 block: -18%; HP1b chromo inh: -13%

How did Oc1ccc(Cl)cc1N=Nc1ccccc1 do in these assays?
BAZ2B inh: 32µM*; JMJD2A Tudor inh: 35µM*; G9a block: 22µM*; Sfp inh: 16%; L3MBTL1 block: inconclusive; HP1b chromo inh: -27%

How did Cc1cccc(-c2sc(Nc3ccccc3)n[n+]2-c2ccc(F)cc2)c1 do in these assays?
BAZ2B inh: -1%; JMJD2A Tudor inh: -32%; G9a block: 35µM*; Sfp inh: 16%; L3MBTL1 block: -2%; HP1b chromo inh: 30%

How did Cc1cc(C)c(C)c(OCCCCN(C)Cc2ccccc2)c1 do in these assays?
BAZ2B inh: 50µM*; JMJD2A Tudor inh: 11µM*; G9a block: 10µM*; Sfp inh: -30%; L3MBTL1 block: 6%; HP1b chromo inh: inconclusive

How did COc1cc(C(=O)Nc2ccc(N(C)C)cc2)cc(OC)c1OC do in these assays?
BAZ2B inh: inconclusive; JMJD2A Tudor inh: inconclusive; G9a block: 45µM*; Sfp inh: 2%; L3MBTL1 block: 0%; HP1b chromo inh: -5%

How did C/C=C1\COC(C(=O)NCCN2CCOCC2)(C(F)(F)F)C=C1C=C1CCCCC1 (stereo not given) do in these assays?
JMJD2A Tudor inh: -24%; Sfp inh: 2%; HP1b chromo inh: 31%

How did Cc1ccc(C)c(OCCC(=O)OCC(=O)Nc2ccc(N3CCOCC3)cc2)c1 do in these assays?
BAZ2B inh: -12%; JMJD2A Tudor inh: -5%; G9a block: inconclusive; L3MBTL1 block: -13%; HP1b chromo inh: 29%
